# In the supplement of paper PMC8866396:
# ± gives the standard deviation of the averaged measurements.
# How the values were obtained:
# IL-6-GFP PC-9GR = experiment: cell viability (CCK-8 OD) relative to DMSO control (fraction of control); higher = more viable cells; conditions: compound concentration: 10 uM; treatment time: 48 h
# Procedure, shortened: (§1)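 Compounds from a purchased library of 510 were each tested at a final 10 μM for 48 h on PC-9 and PC-9GR lung cancer cells plated at 3000 cells/well in 96-well plates. These cells overexpressed IL-6-GFP from a lentiviral construct. Viability came from CCK-8 absorbance, given as the optical density of each well over that of the vehicle control well, across independent replicates numbering two.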
# IL-6-GFP PC-9 = experiment: as above; conditions: compound concentration: 10 uM; treatment time: 48 h
# Procedure, shortened: as §1
Structure (SMILES),cell viability (IL-6-GFP PC-9GR),cell viability (IL-6-GFP PC-9)
O=C(O)CCC(=O)c1ccc(-c2ccccc2)cc1 [Fenbufen],1 ± 0.06,1.08 ± 0.12
CN1CCC(=C2c3ccccc3CCc3cccnc32)CC1.O=C(O)/C=C\C(=O)O.O=C(O)/C=C\C(=O)O [Azatadine dimaleate],0.981 ± 0.12,0.513 ± 0.013
O=C(O)CCCN1CCC(OC(c2ccc(Cl)cc2)c2ccccn2)CC1.O=S(=O)(O)c1ccccc1 (stereo unspecified) [Bepotastine Besilate],0.9937 ± 0.0023,0.84 ± 0.015
CCC(C)n1ncn(-c2ccc(N3CCN(c4ccc(OCC5COC(Cn6cncn6)(c6ccc(Cl)cc6Cl)O5)cc4)CC3)cc2)c1=O (stereo unspecified) [Itraconazole],0.797 ± 0.19,0.269 ± 0.17
CCOc1ccc(NC(C)=O)cc1 [Phenacetin],1.24 ± 0.33,1.09 ± 0.054
Cc1c(O)c(C)c2c(c1O)C(=O)CC(c1ccc(O)cc1)O2 (stereo unspecified) [Farrerol],1.19 ± 0.11,1.05 ± 0.037
CN(C)C/C=C/C(=O)Nc1cc2c(Nc3ccc(F)c(Cl)c3)ncnc2cc1OC1CCOC1 (stereo unspecified) [Afatinib (BIBW2992)],0.542 ± 0.058,0.294 ± 0.038
CCCCCCCCc1ccc(CCC(N)(CO)CO)cc1 [Fingolimod],0.513 ± 0.18,0.924 ± 0.37
COc1cc2ncnc(Nc3ccc(F)c(Cl)c3)c2cc1NC(=O)/C=C/CN1CCCCC1,0.477 ± 0.02,0.443 ± 0.033
CC1CC2C3CCC4=CC(=O)C=CC4(C)C3C(=O)CC2(C)C1(O)C(=O)CO (stereo unspecified) [Meprednisone],1.25 ± 0.14,1.46 ± 0.35
CONC(=O)Nc1ccc(-c2sc3c(c2CN(C)C)c(=O)n(-c2ccc(OC)nn2)c(=O)n3Cc2c(F)cccc2F)cc1 [Relugolix],1.41 ± 0.42,1.01 ± 0.17
NC1CN(c2c(F)cc3c(=O)c(C(=O)O)cn(C4CC4F)c3c2Cl)CC12CC2.NC1CN(c2c(F)cc3c(=O)c(C(=O)O)cn(C4CC4F)c3c2Cl)CC12CC2.O.O.O (stereo unspecified) [Sitafloxacin Hydrate],1.11 ± 0.072,1.01 ± 0.042
CN(C)CCCOc1nn(Cc2ccccc2)c2ccccc12.Cl [Benzydamine HCl],0.996 ± 0.23,0.549 ± 0.52
Nc1nc(=O)c2c([nH]1)NCC(CNc1ccc(C(=O)NC(CCC(=O)[O-])C(=O)[O-])cc1)N2C=O.O.O.O.O.O.[Ca+2] (stereo unspecified) [Leucovorin Calcium Pentahydrate],1.25 ± 0.17,1.16 ± 0.28
COc1ccc2cc(C(C)C(=O)O)ccc2c1 (stereo unspecified) [Naproxen],1.5 ± 0.37,1.08 ± 0.16
COc1ccc(-c2cc(=S)ss2)cc1 [Anethole trithione],0.868 ± 0.15,1.17 ± 0.031
CN1C(C(=O)Nc2ccccn2)=C(O)c2ccccc2S1(=O)=O [Piroxicam],1.21 ± 0.047,1.09 ± 0.12
COc1cc2nccc(Oc3ccc(NC(=O)C4(C(=O)Nc5ccc(F)cc5)CC4)cc3)c2cc1OC.O=C(O)CC(O)C(=O)O [Cabozantinib malate (XL184)],0.81 ± 0.13,0.958 ± 0.062
COc1ccc2cc(C(C)C(=O)[O-])ccc2c1.[Na+] (stereo unspecified) [Naproxen Sodium],1.36 ± 0.035,1.16 ± 0.16
Cl.N=C1CCCN1Cc1[nH]c(=O)[nH]c(=O)c1Cl [Tipiracil hydrochloride],1.14 ± 0.35,1.25 ± 0.059
Cc1nc(NC(=O)N2CCCC2C(N)=O)sc1-c1ccnc(C(C)(C)C(F)(F)F)c1 (stereo unspecified) [Alpelisib (BYL719)],0.983 ± 0.067,0.934 ± 0.11
S=P(N1CC1)(N1CC1)N1CC1 [Thiotepa],1.02 ± 0.074,0.977 ± 0.074
Cl.Clc1ccc(CCCOCCCN2CCCCC2)cc1 [Pitolisant hydrochloride],0.916 ± 0.11,1.13 ± 0.28
CCOc1ccc(Cc2cc(C3OC(CO)C(O)C(O)C3O)ccc2Cl)cc1 (stereo unspecified) [Dapagliflozin],1.37 ± 0.23,1.74 ± 0.67
COc1ccc2c(c1)c(CC(=O)O)c(C)n2C(=O)c1ccc(Cl)cc1 [Indomethacin],0.478 ± 0.33,1.03 ± 0.027
CCCCCOC(=O)Nc1nc(=O)n(C2OC(C)C(O)C2O)cc1F (stereo unspecified) [Capecitabine],0.655 ± 0.029,0.459 ± 0.015
CN(C)C(=O)c1cc2cnc(Nc3ccc(N4CCNCC4)cn3)nc2n1C1CCCC1 [Ribociclib (LEE011)],1.29 ± 0.4,1.01 ± 0.029
CCC1(O)C(=O)OCc2c1cc1n(c2=O)Cc2cc3c(CN(C)C)c(O)ccc3nc2-1.Cl (stereo unspecified) [Topotecan HCl],0.451 ± 0.033,0.355 ± 0.11
